Data as given in publication PMC5540273 (PLoS ONE, 2017).

system: AAK1
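Further: kd values determined as follow-up on hits from a single-replicate KINOMEscan panel screen.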

Compound | Kd [nM]
Cc1cc(-c2ccc3c(c2)CC[C@@H](N[C@@H](C)c2ccccc2)C3)cnc1N.Cl [GW412617] | 3600
COc1ccc(Nc2nccc(NCCNC(=O)Nc3ccccc3F)n2)cc1 [GSK1379901] | > 10000
O=C(Nc1n[nH]c2cc(-c3cccc(F)c3F)ccc12)C1CC1 [SB-733894] | 2100
Cc1cccc(-c2nc(C)cc(Nc3ccncc3)n2)n1 [GSK257997] | > 10000
CN1C(=O)C(Nc2ccc(Cl)c(C(=O)O)c2)=C(c2ccc(Cl)cc2)C1=O [SB-404290] | > 10000

system: ABL1-nonphosphorylated

Compound | Kd [nM]
Cc1cccc(-c2nc(-c3ccc(S(C)(=O)=O)cc3)sc2-c2ccnc(NCCc3ccccc3)c2)c1 | 330
COc1ccc(Nc2nccc(-c3cccc(NC(=O)c4cc5cc(F)ccc5[nH]4)c3)n2)cc1 [GSK1229782] | 100
Cc1ccccc1-n1cnc2c(N)ncnc21 [SKF-97510] | > 10000
CC(=O)Nc1nc2cnc(Nc3cc(NC(=O)c4cccc(CCC#N)c4)ccc3C)nc2s1 | > 10000
O=C(Nc1ccccc1)Nc1cccc(Oc2ccc3nccn3n2)c1 | 140

system: ACVR1B

Compound | Kd [nM]
Cc1cccc(-c2cc(Nc3ccncc3)c3ccccc3n2)n1 [GSK223675] | 31
Cc1cccc(-c2nc(Nc3ccncc3)c3ccccc3n2)n1 [GW855857] | 3.3
Cc1cccc(-c2nc(Nc3ccc4[nH]ncc4c3)c3ccccc3n2)n1 [GW857175] | 54
COc1ccc2nc(-c3cccc(C)n3)nc(Nc3ccncc3)c2c1 [GSK204919] | 150
Cc1csc(-c2nc(Nc3ccncc3)c3ccccc3n2)n1 [GW869640] | 39
Cc1ccc(NC(=O)Nc2cccc(C(F)(F)F)c2)cc1 [GSK955403] | > 10000
Cc1cccc(-c2nc(Nc3cccc(C(N)=O)c3)c3ccccc3n2)n1 [GW876019] | 1600
Cl.c1ccc(-c2n[nH]cc2-c2ccnc(-c3ccc(CN4CCOCC4)cc3)c2)nc1 [GW776245] | 180

system: ACVR2B

Compound | Kd [nM]
Cc1c(O)cccc1Nc1ccnc2ccc(C(F)(F)F)cc12.Cl [GW466413] | 240
Fc1cc(Cl)ccc1Nc1ccnc2cc(I)ccc12 [GW551191] | 110
Fc1cccc(COc2nnc(-c3ccc4c(c3)CCO4)o2)c1 | > 10000
